We go through 26 sequences from PMC10726135, “HNF4α isoforms regulate the circadian balance between carbohydrate and lipid metabolism in the liver”.

Over roughly 18,000 sequences, “log2 normalized intensity” has its median near 0.39; the highest 2% begin near 6.6. The entries come from a sample that favours the highest values as a whole.

In the assay the target is T1, HNF4alpha2 (COS-7 nuclear extract) (Homo sapiens, UniProt P41235 1-474).
T1 sequence: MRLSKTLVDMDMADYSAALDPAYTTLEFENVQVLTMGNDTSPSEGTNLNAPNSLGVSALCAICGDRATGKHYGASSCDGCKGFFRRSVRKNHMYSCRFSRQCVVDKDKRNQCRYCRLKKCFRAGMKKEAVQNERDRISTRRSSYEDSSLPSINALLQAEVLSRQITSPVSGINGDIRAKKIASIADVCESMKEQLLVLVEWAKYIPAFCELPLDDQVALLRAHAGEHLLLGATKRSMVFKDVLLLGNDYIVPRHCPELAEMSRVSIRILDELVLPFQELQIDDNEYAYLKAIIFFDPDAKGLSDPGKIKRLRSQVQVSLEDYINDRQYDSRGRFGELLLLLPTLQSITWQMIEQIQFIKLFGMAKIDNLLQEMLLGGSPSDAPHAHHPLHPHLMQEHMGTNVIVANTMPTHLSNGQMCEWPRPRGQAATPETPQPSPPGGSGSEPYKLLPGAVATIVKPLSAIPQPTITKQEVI
The assay can be described thus: protein-binding microarray; COS-7 nuclear extract on double-stranded Agilent 4x180k PBM; binding buffer, salt, pH and temperature not given in the material; high values mean tight binding. Conditions: chain copies: 2; label: 3' end of strand 1 on the slide; dsDNA, one strand shown. An outline of the steps:
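The binding signal is Agilent software's gProcessedSignal after background correction and normalization. Arrays were a custom Agilent SurePrint G3 4x180k design of double-stranded ~60-nt oligonucleotides with ~44,000 test sequences in quadruplicate, probed with nuclear extracts of COS-7 cells transiently expressing a human HNF4α isoform. Scans were made at 2-µm resolution on an Agilent G2565CA scanner.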
Regarding “GTCTTAGGGACTAAGCTTGTAGACCAAGGAGCCTAGGGAGATTAGAGTATCGGTCGA”, the binding signal came to 0.172 log2 normalized intensity.

On to “GCCACCTTGGTGAGAGATTAAACATGCTCTGCCTAGGGAGATTAGAGTATCGGTCGA”, for which the binding signal was 0.469 log2 normalized intensity.

“GATACAACGGTTCAAAGGACAGACTTTGGAGCCTAGGGAGATTAGAGTATCGGTCGA”: the binding signal came to 3.39 log2 normalized intensity.

Consider “AAGAAAAGCCTTGTGGCAGTGAGAACAGGTGCCTAGGGAGATTAGAGTATCGGTCGA”, for which the binding signal was found to be 0.143 log2 normalized intensity.

Take “CCAGGTTCCAAAGGTCACCCGTATTCCTTAGCCTAGGGAGATTAGAGTATCGGTCGA”: the binding signal was determined as 6.63 log2 normalized intensity.

For “GGGGCAGGTAAGTACCAATATTTGTTAAGTGCCTAGGGAGATTAGAGTATCGGTCGA”, the binding signal stood at 1.08 log2 normalized intensity.

As for “GCAATGTGGACTTTGTCCTGTGGGCTGTAAGCCTAGGGAGATTAGAGTATCGGTCGA”, the binding signal was determined as 7.35 log2 normalized intensity.

As to “ATTTCTAGGTTTGATCTTTGCCCTACAATTGCCTAGGGAGATTAGAGTATCGGTCGA”, the binding signal was determined as 5.51 log2 normalized intensity.

Regarding “TCAGGAGCCCCACAGAGCAAAGGTCATGCAGCCTAGGGAGATTAGAGTATCGGTCGA”, the binding signal was determined as 5.38 log2 normalized intensity.

As to “GTATCAGGGCTCAGGAATGTGGGGTCAACAGCCTAGGGAGATTAGAGTATCGGTCGA”, the binding signal stood at 2.99 log2 normalized intensity.

As for “CAAACGAGACTTTGGACTTTGGACTTGGGAGCCTAGGGAGATTAGAGTATCGGTCGA”, the binding signal stood at 10.5 log2 normalized intensity.

On to “CCTTTACCCTGACCTGTCAAGCAATGATCTGCCTAGGGAGATTAGAGTATCGGTCGA”, for which the binding signal was 1.25 log2 normalized intensity.

On to “GGAGACCTGAAACTAGACCAAGAAGACTTTGCCTAGGGAGATTAGAGTATCGGTCGA”, for which the binding signal was found to be -0.974 log2 normalized intensity.

On to “TCCACAGTCAAGGCCAAAGGTTAAAAATAAGCCTAGGGAGATTAGAGTATCGGTCGA”, for which the binding signal was 3.7 log2 normalized intensity.

Consider “CAAAGGTCATAATTTGATCCAGTGTGCAAAGCCTAGGGAGATTAGAGTATCGGTCGA”, for which the binding signal came to 3.35 log2 normalized intensity.

“TCCTCTTATCTTCAGGTTTGCTAATATCTGGCCTAGGGAGATTAGAGTATCGGTCGA”: the binding signal is 1.35 log2 normalized intensity.

For the sequence “AGATTCGGTGAGGGATTGTTTAGGTACAAAGCCTAGGGAGATTAGAGTATCGGTCGA”, the binding signal worked out at 1.53 log2 normalized intensity.

“TGATCCATTCTACCCCTGTGGTTGACCTTTGCCTAGGGAGATTAGAGTATCGGTCGA”: the binding signal was determined as 7.8 log2 normalized intensity.

“TGACCTTGCAGTGGCAAGGCAAAAGAGACAGCCTAGGGAGATTAGAGTATCGGTCGA”: the binding signal amounted to 1.17 log2 normalized intensity.

For the sequence “TCTGATACATTGGACAACTGTACTTTGGACGCCTAGGGAGATTAGAGTATCGGTCGA”, the binding signal came out at 7.2 log2 normalized intensity.

In the case of “TAATCCCTGAGCCTGGACCTTGGAATGTCAGCCTAGGGAGATTAGAGTATCGGTCGA”, the binding signal was 3.33 log2 normalized intensity.

As for “GCTGGAACTCCTCCGGTCAAGATCAAGTGGGCCTAGGGAGATTAGAGTATCGGTCGA”, the binding signal amounted to 0.207 log2 normalized intensity.

On to “CGGGTATGTGGGGCGTGTGTTAGACTTTGGGCCTAGGGAGATTAGAGTATCGGTCGA”, for which the binding signal is 4.22 log2 normalized intensity.

As for “ATGGTCAGTGTTGATAAGAAAGCTGCAGTCGCCTAGGGAGATTAGAGTATCGGTCGA”, the binding signal was found to be 0.747 log2 normalized intensity.

On to “GTGGTCCTAAAATTGACCTTTGATCACTCAGCCTAGGGAGATTAGAGTATCGGTCGA”, for which the binding signal came to 9.68 log2 normalized intensity.

Regarding “CCTTACCTCCATTAACTAACCTTTGAACCAGCCTAGGGAGATTAGAGTATCGGTCGA”, the binding signal was 6.78 log2 normalized intensity.
